# DT40 TDP1 CPT – qHTS for Inhibitors of human tyrosyl-DNA phosphodiesterase 1 (TDP1): qHTS in cells in presence of CPT; Potency, µM (titrated, usually from 46.2 µM), for inactives: top-dose activity change, negative = growth inhibition, hits mostly inhibitors; 420,000 tested, 12% active; AID 686979, 2013; chicken DT40 Tdp1-/-;hTDP1 cells + 20 nM CPT, ATP luminescence, 48 h; also: potency is read from the fitted curve at half-maximal effect; nearly all actives have a fitted effect of over 55% in size
#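 Cell growth measured by CellTiter-Glo luminescence after a minimum 48 h, 37 C compound exposure with 20 nM CPT in Tdp1-knockout DT40 cells stably expressing hTDP1, seeded 400/well; qHTS titration format.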
# HT1080 IDH1KD tx – qHTS for induction of synthetic lethality in tumor cells producing 2HG: qHTS for the HT-1080-IDH1KD cell line. HT-1080 IDH1 knockdown viability, ATP luminescence, 48 h. Potency, µM (doses to about 46.1 µM), inactives show top-dose activity, negative = toxicity, usual class: cytotoxic. 360,000 tested, 2% active;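 also: potency is read from the fitted curve at half-maximal effect; 0% = DMSO wells and -100% = cell-free medium wells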
#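 In this qHTS, HT-1080 cells depleted of IDH1 are exposed for 48 h at 37 °C to compound titrations. Toxicity is scored from CellTiter-Glo luminescence, with DMSO as full viability and medium alone as none.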
# HT1080NT lethal – qHTS for induction of synthetic lethality in tumor cells producing 2HG: qHTS for the HT-1080-NT fibrosarcoma cell line; HT-1080-NT fibrosarcoma viability, CellTiter-Glo ATP luminescence, 48 h; Potency, µM (series often up to 46.1 µM), for the others: at the top dose activity, negative = less viability, hits mostly cytotoxic; 360,000 tested, 1.6% active; AID 686970, 2013;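 also: NT is the 2HG producing partner of a matched IDH1 knockdown line; potency is read from the fitted curve at half-maximal effect; 0% = DMSO-treated cells and -100% = media-only wells without cells; nearly all actives have a fitted effect of over 55% in size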
#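 Toxicity toward the 2HG-producing NT line was scored as %Activity, normalised to DMSO and no-cell wells, from CellTiter-Glo luminescence after 48 hours' treatment.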
# IL1B secr inh – qHTS for Inhibitors of Inflammasome Signaling: IL-1-beta AlphaLISA Primary Screen; THP-1 LPS/ATP IL-1B secretion, AlphaLISA, 16 h; hits give low values; activity change, % at 57.5 µM; 360,000 tested, 4.7% active; AID 743279, 2014; in the data active = activity change below about -50%; inconclusive = mostly about -30% to -49%
#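 Secreted IL-1B measured by AlphaLISA bead assay after 16 h compound exposure of THP-1 cells; compounds (final up to 57.5 uM) added 1 h before LPS (250 ng/mL) and ATP (1.25 mM) stimulation; lower signal means less secretion.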
# DT40 TDP1 no CPT – qHTS for Inhibitors of human tyrosyl-DNA phosphodiesterase 1 (TDP1): qHTS in cells in absence of CPT; DT40 Tdp1-/- hTDP1 cells, no CPT, ATP luminescence, 48 h; Potency, µM (doses to about 46.2 µM), inactives show at the top dose activity change, negative = growth inhibition, actives largely listed as inhibitors; 420,000 tested, 15% active; also: potency is read from the fitted curve at half-maximal effect; nearly all actives have a fitted effect of over 55% in size
#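 Camptothecin absent (DMSO only). Human TDP1-complemented DT40 knockout cells, 400 cells/well, 37 °C for minimum 48 hr; ATP measured via CellTiter-Glo, 30 min dark incubation, luminescence.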
# * hit, by the source's call; ? = inconclusive; nt = not tested or not shown; [ ] = remark or other dose. The list is not random: actives were taken first. Their share in the collection is about 19%. Unless noted, calls follow the shape of the dose curve; as a rule, active = well fitted curve in the direction sought with a large enough effect; inconclusive = small, poorly fitted or top-dose-only effect, or another doubt; inactive = no such curve, though single readings can be large; an effect the other way counts as inactive or inconclusive. Unless noted, % is scaled to controls: 0 for no effect and ±100 for the full control effect.
SMILES,DT40 TDP1 CPT,HT1080 IDH1KD tx,HT1080NT lethal,IL1B secr inh,DT40 TDP1 no CPT
CC1(C)NC(=O)N(CC(=O)OCC(=O)Nc2cccc(S(N)(=O)=O)c2)C1=O,0%,11%,16%,4,1%
O=C(NCCC1=CCCCC1)c1ccc2c(c1)N(Cc1ccccc1)C(=O)CS2,?,-24%,?,?,21µM*
COc1ccc(C2N=C(N)N=C(N)N2c2ccc(C)cc2)cc1 (stereo unspecified),6.5µM*,-16%,0%,?,?
Cc1cc(=O)[nH]c2c1cnn2Cc1ccccc1,?,-3%[9.24 µM],-5%,23,-7%
CCCCCCCC[N+](C)(C)CCCCCCCC,1.7µM*,nt,nt,nt,1.5µM*
O=C(O)Cn1cc(C(=O)c2cccs2)c2ccccc21,?,4%,1%,15,-2%
COc1ccc(C)cc1NC(=O)c1ccc(CN2CCN(c3ccccc3)CC2)cc1,?,7%,1%,8,?
CS(=O)(=O)N(CC(=O)Nc1ccc(Br)cc1)C1CCCCC1,?,?,?,-4,23µM*
CCOC(=O)c1ccc(-n2c(=O)[nH]c3ccccc3c2=O)cc1,-14%,11%,20%,-60*,-14%
COC(=O)c1cc2sc(C)cc2n1Cc1ccc(F)cc1Cl,-9%,nt,nt,nt,-12%
COCCn1c(=NC(=O)c2ccc3c(c2)OCCO3)sc2cc(S(N)(=O)=O)ccc21,-24%,-18%,-16%,-3,?
Cc1ccccc1N=Cc1c(O)n(-c2nccs2)c(=O)c2ccccc12,?,13%,12%,-55*,?
COc1cc(OC)c(NC(=O)c2nnn(Cc3ccc(C)cc3)c2N)cc1Cl,18µM*,nt,nt,nt,12µM*
O=C(NCCc1ccccc1)c1c(F)c(F)c(F)c(F)c1F,-1%,-7%,4%,?,-3%
COc1ccc(-c2nc3c(c(SCC(=O)N4CCOCC4)n2)Cc2c(CO)cnc(C)c2O3)cc1,15µM*,-11%,-10%,?,10µM*
CCOc1cc2c(cc1O)C(=NO)CC1C2CCC2(C)C(O)CCC12 (stereo unspecified),0.18µM*,?,0.29µM*,-1,0.052µM*
COc1ccc(C(=O)/C=C/c2ccc(OC)cc2OC)c(O)c1,?,2%,-3%,-13,?
COc1ccc(/C=C/C(=O)N2CCCc3ccccc32)cc1,26µM*,15%,16%,-5,23µM*
O=C(/C=C/c1ccc(Cl)cc1Cl)Nc1cccc(S(=O)(=O)NC2=NCCCCC2)c1,-5%,?,-17%,-69*,?
Cn1c(SCC(=O)c2ccccc2)nnc1-c1cccnc1,-4%,5%,1%,-6,-2%
O=C(COc1cccc(Cl)c1)Nc1cc(S(=O)(=O)N2CCOCC2)ccc1N1CCOCC1,?,-1%,-1%,?,18µM*
COc1ccccc1CNC(=O)CN(C)CC(=O)Nc1ccc(F)c(F)c1F,3%,3%,1%,-16,-3%
Cc1ccc(NC(=S)N/N=C/c2ccc([N+](=O)[O-])s2)cc1,?,?,?,-73*,?
O=C1CNC(=S)N1Cc1cccc(Cl)c1,0%,0%,-1%,10,-19%
COc1cc2c(cc1OC)C(COc1ccccc1OC)N(C(=O)C(C)(C)C)CC2 (stereo unspecified),?,-4%,0%,-9,?
SMILES,DT40 TDP1 CPT,HT1080 IDH1KD tx,HT1080NT lethal,IL1B secr inh,DT40 TDP1 no CPT
CN(C)c1ccc(/C=C/c2cc[n+]([O-])c3ccccc23)cc1,-20%,nt,nt,nt,-11%
CC(=O)Nc1cccc(NC(=O)Cc2nc(-c3ccccc3)sc2-c2ccc(C)cc2)c1,?,?,-9%,0,?
c1ccc(-n2cnnc2SCc2nc3ccccc3s2)cc1,2%,1%,4%,11,-24%
COc1ccc(NC(=O)c2nc(S(=O)(=O)Cc3ccc(C)cc3)ncc2Cl)cc1,16µM*,nt,nt,nt,2.1µM*
O=C(Nc1ccccc1OCc1cc(=O)n2ccccc2n1)c1cccc(Br)c1,-13%,nt,nt,nt,-26%
COc1ccc(C2=C(Nc3ccc(C)cc3)c3ccccc3C2=O)cc1,5.2µM*,18%,1%,2,?
O=C(Nc1nnc(-c2ccc3c(c2)OCCO3)o1)C1CCCCC1,-28%,1%,3%,21,?
COc1ccc(-n2c(=O)c3c(C)c(C)sc3n(CC(=O)NCc3ccc(C)cc3)c2=O)c(OC)c1,-5%,nt,nt,nt,-14%
CC(C)CCc1noc(CN(C)CCC2CCOCC2)n1,0%,6%,22%,22,-8%
CS/C(=C(/C#N)S(=O)(=O)c1ccc(Cl)cc1)N1CCOCC1,15%,9%,8%,-7,-20%
Cc1cc(Nc2cccc(Cl)c2)nc(N2CCOCC2)n1,15µM*,-14%,-8%,2,?
C=C(C)C1CC=C(C)/C(=N/NC(=O)c2ccc(NC(=O)c3cccc(C)c3)cc2)C1 (stereo unspecified),?,15%,12%,-21,18µM*
O=C(Cc1ccc(F)cc1)NC1CC(=O)N(c2ccc3c(c2)OCCO3)C1 (stereo unspecified),-20%,nt,nt,nt,?
CC(C)CC(=O)Nc1ccccc1N1CCN(C(=O)c2ccccc2)CC1,-26%,-1%,7%,10,-17%
O=C(CC1CCCC1)N1CCN(S(=O)(=O)c2cccc(Br)c2)CC1,18µM*,3%,6%,9,?
COc1ccccc1-c1csc(C(C)(NC(C)=O)c2ccccc2)n1 (stereo unspecified),16µM*,3%,?,0,?
CCOC(=O)c1sc2nccc(N(C)C)c2c1N=CNOCc1ccccc1,?,-24%,-29%,-7,?
